The values that follow come from PubChem BioAssay AID1159506 (National Center for Advancing Translational Sciences (NCATS), 2015).

The full ranking holds about 59,000 sequences; the median of the read-out is about -0.00055, and the lowest 2% start at about -2. This excerpt belongs to a sample that is enriched for the lowest values.

This test is described as follows: Identification of proteins required for the processing of the EWS-FLI1 nascent transcript.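 Further: robust z of luciferase light less the median z of siRNAs with the same seed.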 The following applies: TC32 Ewing sarcoma NR0B1-luc vs CMV-luc (EWS-FLI1 target promoter against control promoter), 48 h; screened at 20 nM (by protocol). The essentials: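 Genome-wide siRNA screen (Ambion v4.1, three siRNAs per gene, 20 nM final, RNAiMax) in Ewing sarcoma TC32 cells carrying NR0B1-promoter or CMV-promoter luciferase; OneGlo luciferase read 48 h post-transfection. Data normalized, z-score-MAD transformed and seed-adjusted.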
In turn, UUCUAGCUCACUGAAGUCC against PYGL yielded a seed-corrected z-score of -0.371.

In turn, AAAGGAAAAACCUAUUUUC against LOC728254 displayed a seed-corrected z-score of 0.573.

As to UGAAUUUCUCGAAUCUGUG against SF3B1, the seed-corrected z-score was -4.69.

UCCAUUACAAUCGACCUUU against PROK2: the seed-corrected z-score was -0.664.

AUACUACUUACAACCGGGC against SON registered a seed-corrected z-score of 1.15.

Regarding UAUUAUUAAAGUGAGAUGG against SNCA, the seed-corrected z-score is 0.375.

Take UUUGAGCUUUCCUUAUUCC against CEP97: the seed-corrected z-score is 0.381.

In the case of UGGUUGAUCAAUGCGAUAG against C11orf54, the seed-corrected z-score is -0.331.

Sequence AUGCGGUUCAGGAACUUGG against SBNO2 returned a seed-corrected z-score of -2.46.

Consider UUAUGUACCUUGUUACAUU against CD72, for which the seed-corrected z-score was found to be -0.111.

For the sequence UUUUCAUCUGGUAAAAGGG against FAM13C, the seed-corrected z-score came to -1.06.

UUUGUAGCAGGUACAGGCC against EPPK1 displayed a seed-corrected z-score of -0.0968.

UUAGGUCUCUGAAGUUUUC against NUTM2A-AS1: the seed-corrected z-score was -0.188.

Consider UUUGGGUCAACGGUGAGGU against KIAA2012, for which the seed-corrected z-score amounted to 0.316.

UGAUGGUCACAAUCCUCUC against PCBP3: the seed-corrected z-score was -2.79.

UCUUGAACCGGAUCGAUGC against TTLL9 gave a seed-corrected z-score of -0.369.

UUGGUAUCCAAAGACGAUG against RTKN2 registered a seed-corrected z-score of -0.918.

The sequence UACUUUACGUUCUUCGAUC against PAGE4 registered a seed-corrected z-score of 0.246.

UGACAUUCCAAGGUUGUAG against TAS2R60: the seed-corrected z-score was 0.323.

On to AUAGUGCUCAUGAACAUGG against OR7G1, for which the seed-corrected z-score was 0.135.

Turning to UAUUGUCAAAUGAAGGUGG against TREML1, the seed-corrected z-score is 0.93.

Regarding UCAAUUACACCCUCAUUUG against SRSF6, the seed-corrected z-score is -2.18.

UUUGGUAAACUUCUGACUC against AFP had a seed-corrected z-score of 0.408.

For AUCGAUAUAAACUGCUUCC against PDE1A, the seed-corrected z-score is -2.44.

On to UUAGCGGACGGAGGAAUUG against IDH3G, for which the seed-corrected z-score is 0.0869.

The sequence UUCAUCACAACCUUCCGUG against TLR5 gave a seed-corrected z-score of 0.937.

Take UAUCUCCACAUACCCGUUC against INHBA: the seed-corrected z-score was -0.368.

The sequence UUUGAAAUUUGUCAGGUCU against PQLC2L displayed a seed-corrected z-score of -0.634.

Regarding UCUGUGAAAAUCUUCCACG against ZNF174, the seed-corrected z-score is 0.076.

On to UUCUGCAUAAGUAGUUUUC against INIP, for which the seed-corrected z-score was -2.13.

UCAUUUUCGACCACCUUUC against WBSCR16 yielded a seed-corrected z-score of -0.738.

On to AAAGUAGGACGAGAUGCCG against DDX51, for which the seed-corrected z-score is 1.06.

AUACGUGAUACUUCCCUCC against MS4A13 displayed a seed-corrected z-score of -1.19.

Turning to UCCUUGGACAUCAAGAGCC against C16orf91, the seed-corrected z-score was -0.516.

Turning to UGUGGGUUAAAAGUCAGCA against CDK4, the seed-corrected z-score is -1.59.

UUCUCGUUGAUCUUUUUGG against CPXCR1 returned a seed-corrected z-score of -0.131.

AUAGUAAUUCCUGGUAAAG against CYBA came in with a seed-corrected z-score of -3.24.

UGAAUUUCCGGUGCUUGCC against PDGFB gave a seed-corrected z-score of -0.605.

Sequence UCUUCGGUCAUGAAUGAGG against TAT showed a seed-corrected z-score of -0.586.

In turn, UUUUCGAUUAAACCUUUUC against C17orf58 yielded a seed-corrected z-score of -0.0867.

In turn, AGGUCUUCAAAUACCGUUG against LACTB2 displayed a seed-corrected z-score of -2.32.

The sequence UUUGGAAGACUGGAGCAGG against CTIF showed a seed-corrected z-score of 0.631.

In the case of AAUAAAAAUGACAGUUUCC against BTN2A2, the seed-corrected z-score turned out to be 0.474.

On to UGGUUAUUAACCACGAAAC against DACH2, for which the seed-corrected z-score is -2.55.

As to UUUUAGUCUACGAAGAUCC against ANKIB1, the seed-corrected z-score is -0.435.

Sequence UUGAUGGAUAGUCAUCACG against RBMX came in with a seed-corrected z-score of -0.224.

UGAGCUACAUGUGAAGGCC against ZNF35 returned a seed-corrected z-score of -0.965.

The sequence UGCGCGAUGAUGAGUACCG against ABCB9 registered a seed-corrected z-score of 0.705.

As for UAUCGAUUUGGGUCGUAGC against GNL1, the seed-corrected z-score was 0.128.

Take UGGGUUCCCAGUAACACUC against RPRD2: the seed-corrected z-score was -0.107.

Sequence UAGGUUGUGAAUGUGGUCG against FBXL8 returned a seed-corrected z-score of -3.1.

UUAGCAUCCACGAUACCAC against CFAP47 displayed a seed-corrected z-score of 0.706.

The sequence UCCCGUACCAAGGGUAGCU against FAM78B showed a seed-corrected z-score of 0.456.

On to UUCCUGAUUAGUAAUGUCG against RAB5B, for which the seed-corrected z-score was found to be 0.136.

In turn, UUUAGGUAAAUGAACUCUC against ANGPTL2 yielded a seed-corrected z-score of 0.169.

Consider UUGCGAUGGAAAGACAUGU against CD5, for which the seed-corrected z-score was 0.451.

In the case of UAUGCUCCUCCCGACAAGU against HMGB1P1, the seed-corrected z-score was found to be 0.175.

As for UUGGUUAUUCGAAGAGCUG against ME1, the seed-corrected z-score was -0.246.

UAAAUUUGUCGAGUUGCUC against CFAP99: the seed-corrected z-score worked out at 0.485.

UGAUAUAUAACUUAGAUGG against VWA9 gave a seed-corrected z-score of -12.6.

The sequence AAUGAGACGACGGAUGAAC against C19orf25 returned a seed-corrected z-score of -0.471.

For UUUGGAAUCAUCCAGGAAA against C8orf82, the seed-corrected z-score is 0.192.

For the sequence UUGAUUCGCAACCAUAGCC against BTBD7, the seed-corrected z-score was -2.52.

UAACCUCUGGGUCACAUGC against ACIN1 registered a seed-corrected z-score of 0.0177.

Regarding UUCGUAGUGGAGUGAAUCC against DHH, the seed-corrected z-score worked out at -0.195.

In turn, UCUUGUGCUAAAUCCCUGC against BRINP3 gave a seed-corrected z-score of -0.668.
